Results as given in PMC4081100, “A DNA-binding-site landscape and regulatory network analysis for NAC transcription factors in Arabidopsis thaliana”.

What was measured:
Test in all cases: universal protein binding microarray (PBM); transcription factors of Arabidopsis thaliana; high values mean tight binding
[1] = biological target: T1, GST-ANAC055(1-171) (Arabidopsis thaliana, UniProt Q9LDY8 1-171); conditions: protein: recombinant; tags: GST; chain copies: 2; dsDNA, one strand shown
T1 sequence: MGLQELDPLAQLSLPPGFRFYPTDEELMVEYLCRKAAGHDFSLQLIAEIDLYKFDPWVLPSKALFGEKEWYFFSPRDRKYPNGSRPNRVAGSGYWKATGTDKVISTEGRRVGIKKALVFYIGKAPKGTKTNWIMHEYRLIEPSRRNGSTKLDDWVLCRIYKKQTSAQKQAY
Method in brief: (§1)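 GST-tagged proteins (NAC-domain, full-length or DNA-binding-domain) were induced in cells, with zinc acetate supplied for zinc-finger proteins, then purified on glutathione–Sepharose 4B. Each was tested in duplicate at 200 to 500 nM final on custom all-10-mer Agilent 4 × 180K arrays rendered double-stranded by primer extension. The binding value is the normalised enrichment score (E-score) across gapped and ungapped 8-mers.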

[2] = biological target: T2, GST-ATAF1 NAC domain (Arabidopsis thaliana, UniProt Q39013 7-158); conditions: protein: recombinant; tags: GST; chain copies: 2; dsDNA, one strand shown
T2 sequence: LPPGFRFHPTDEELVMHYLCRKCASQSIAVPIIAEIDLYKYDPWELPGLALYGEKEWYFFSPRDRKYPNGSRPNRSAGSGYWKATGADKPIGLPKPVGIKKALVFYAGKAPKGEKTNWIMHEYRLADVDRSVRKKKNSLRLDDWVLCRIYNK
Method in brief: as §1

[3] = biological target: T3, GST-NST2(1-184) (Arabidopsis thaliana, UniProt Q9M274 1-184); conditions: protein: recombinant; tags: GST; chain copies: 2; dsDNA, one strand shown
T3 sequence: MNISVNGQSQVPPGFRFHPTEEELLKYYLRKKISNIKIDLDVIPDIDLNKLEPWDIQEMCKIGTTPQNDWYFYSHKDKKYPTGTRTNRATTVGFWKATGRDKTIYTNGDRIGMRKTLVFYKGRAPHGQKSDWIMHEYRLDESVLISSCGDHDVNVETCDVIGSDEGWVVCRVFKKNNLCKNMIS
Method in brief: as §1

[4] = biological target: GST-WRKY1(266-371) (Arabidopsis thaliana, UniProt Q9SI37 266-371); conditions: protein: recombinant; tags: GST; dsDNA, one strand shown
GST-WRKY1(266-371), sequence (Q9SI37 266-371): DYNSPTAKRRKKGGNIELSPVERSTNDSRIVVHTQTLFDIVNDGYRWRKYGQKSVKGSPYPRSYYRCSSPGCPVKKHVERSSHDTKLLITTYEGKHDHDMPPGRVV
Method in brief: as §1

[5] = biological target: T4, GST-ANAC019 NAC domain (Arabidopsis thaliana, UniProt Q9C932 14-162); conditions: protein: recombinant; tags: GST; chain copies: 2; dsDNA, one strand shown
T4 sequence: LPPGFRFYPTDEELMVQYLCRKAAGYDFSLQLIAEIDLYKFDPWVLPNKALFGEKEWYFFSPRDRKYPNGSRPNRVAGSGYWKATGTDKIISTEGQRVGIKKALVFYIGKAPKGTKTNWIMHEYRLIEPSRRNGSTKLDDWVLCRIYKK
Method in brief: as §1

[6] = biological target: T5, GST-NAP(1-166) (Arabidopsis thaliana, UniProt O49255 1-166); conditions: protein: recombinant; tags: GST; chain copies: 2; dsDNA, one strand shown
T5 sequence: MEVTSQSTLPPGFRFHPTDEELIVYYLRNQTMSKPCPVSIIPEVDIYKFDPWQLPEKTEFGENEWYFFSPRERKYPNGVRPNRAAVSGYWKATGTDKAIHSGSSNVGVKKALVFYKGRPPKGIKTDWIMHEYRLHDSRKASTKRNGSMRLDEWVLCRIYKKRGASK
Method in brief: as §1

[7] = biological target: T6, GST-NTL8 NAC domain (Arabidopsis thaliana, UniProt Q9XIN7 14-156); conditions: protein: recombinant; tags: GST; chain copies: 2; dsDNA, one strand shown
T6 sequence: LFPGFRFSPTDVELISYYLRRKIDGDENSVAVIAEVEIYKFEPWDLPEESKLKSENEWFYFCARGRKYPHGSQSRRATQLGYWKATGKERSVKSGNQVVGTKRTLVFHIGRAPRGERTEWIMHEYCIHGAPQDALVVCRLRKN
Method in brief: as §1

[8] = biological target: T7, GST-ANAC092(1-176) (Arabidopsis thaliana, UniProt Q9FKA0 1-176); conditions: protein: recombinant; tags: GST; chain copies: 2; dsDNA, one strand shown
T7 sequence: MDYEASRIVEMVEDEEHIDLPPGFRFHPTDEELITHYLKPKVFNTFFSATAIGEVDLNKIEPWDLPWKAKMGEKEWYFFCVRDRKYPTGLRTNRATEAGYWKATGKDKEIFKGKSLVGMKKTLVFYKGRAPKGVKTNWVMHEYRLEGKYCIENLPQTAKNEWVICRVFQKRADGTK
Method in brief: as §1

[9] = biological target: T8, GST-ANAC092(1-285) full length (Arabidopsis thaliana, UniProt Q9FKA0 1-285); conditions: protein: recombinant; tags: GST; chain copies: 2; dsDNA, one strand shown
T8 sequence: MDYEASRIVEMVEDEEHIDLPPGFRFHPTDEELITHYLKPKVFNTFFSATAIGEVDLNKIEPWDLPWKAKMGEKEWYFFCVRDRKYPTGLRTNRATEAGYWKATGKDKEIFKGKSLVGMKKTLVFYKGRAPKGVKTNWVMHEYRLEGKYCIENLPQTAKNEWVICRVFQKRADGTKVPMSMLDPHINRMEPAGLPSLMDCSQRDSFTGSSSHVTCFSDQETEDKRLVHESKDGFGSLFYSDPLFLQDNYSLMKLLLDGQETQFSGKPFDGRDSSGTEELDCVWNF
Method in brief: as §1

[10] = biological target: GST-NTL6(1-168) (Arabidopsis thaliana, UniProt Q9SCK6 1-168); conditions: protein: recombinant; tags: GST; chain copies: 2; dsDNA, one strand shown
GST-NTL6(1-168), sequence (Q9SCK6 1-168): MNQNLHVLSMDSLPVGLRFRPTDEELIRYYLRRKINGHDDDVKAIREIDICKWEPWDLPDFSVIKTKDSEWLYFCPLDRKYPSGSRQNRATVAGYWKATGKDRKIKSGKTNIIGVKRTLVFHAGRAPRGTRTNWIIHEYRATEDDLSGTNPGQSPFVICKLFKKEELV
Method in brief: as §1

## TCGTCAAA
[1]
  binding signal: 0.0878 E-score
[2]
  binding signal: 0.0946 E-score
[3]
  binding signal: 0.0744 E-score
[4]
  binding signal: 0.432 E-score

## CGTTGACC
[5]
  binding signal: 0.0797 E-score
[6]
  binding signal: 0.0594 E-score
[7]
  binding signal: 0.123 E-score
[4]
  binding signal: 0.496 E-score

## CGTTTGAC
[2]
  binding signal: 0.0858 E-score
[6]
  binding signal: 0.0589 E-score
[3]
  binding signal: 0.0861 E-score
[4]
  binding signal: 0.476 E-score

## GCAGTCAA
[2]
  binding signal: 0.0666 E-score
[6]
  binding signal: 0.0815 E-score
[7]
  binding signal: 0.0556 E-score
[4]
  binding signal: 0.478 E-score

## CCGTCAAC
[5]
  binding signal: 0.0816 E-score
[4]
  binding signal: 0.451 E-score

## CAGTTGAC
[5]
  binding signal: 0.135 E-score
[1]
  binding signal: 0.0582 E-score
[2]
  binding signal: 0.112 E-score
[6]
  binding signal: 0.0525 E-score
[3]
  binding signal: 0.0574 E-score
[4]
  binding signal: 0.477 E-score

## CTCGTCAA
[1]
  binding signal: 0.0602 E-score
[2]
  binding signal: 0.0515 E-score
[6]
  binding signal: 0.0553 E-score
[4]
  binding signal: 0.424 E-score

## ACGACCAA
[6]
  binding signal: 0.103 E-score
[4]
  binding signal: 0.416 E-score

## AGGTTACC
[8]
  binding signal: 0.0662 E-score
[5]
  binding signal: 0.0729 E-score
[9]
  binding signal: 0.182 E-score
[7]
  binding signal: 0.437 E-score

## AGGTAACC
[8]
  binding signal: 0.148 E-score
[10]
  binding signal: 0.105 E-score
[9]
  binding signal: 0.137 E-score
[7]
  binding signal: 0.442 E-score

## GACCGTCA
[6]
  binding signal: 0.0503 E-score
[4]
  binding signal: 0.407 E-score

## CGAGGTCA
[7]
  binding signal: 0.0549 E-score
[4]
  binding signal: 0.425 E-score

## GGGTTGAC
[6]
  binding signal: 0.0845 E-score
[4]
  binding signal: 0.477 E-score

## GGGAAACC
[8]
  binding signal: 0.144 E-score
[7]
  binding signal: 0.443 E-score

## CGGTCAAA
[3]
  binding signal: 0.0603 E-score
[7]
  binding signal: 0.0552 E-score
[4]
  binding signal: 0.49 E-score

## ACATTGAC
[6]
  binding signal: 0.0505 E-score
[4]
  binding signal: 0.465 E-score

## CAATTGAC
[6]
  binding signal: 0.054 E-score
[4]
  binding signal: 0.435 E-score

## GGTCTTCA
[6]
  binding signal: 0.0664 E-score
[4]
  binding signal: 0.431 E-score

## ATGGGTCA
[6]
  binding signal: 0.0537 E-score
[4]
  binding signal: 0.422 E-score

## AGTCGTCG
[6]
  binding signal: 0.119 E-score
[4]
  binding signal: 0.432 E-score

## AGTCAAGC
[7]
  binding signal: 0.0828 E-score
[4]
  binding signal: 0.459 E-score

## ATTGACCG
[9]
  binding signal: 0.0505 E-score
[4]
  binding signal: 0.487 E-score

## TACGGTCA
[6]
  binding signal: 0.0976 E-score
[4]
  binding signal: 0.442 E-score

## ATTCCCCC
[10]
  binding signal: 0.146 E-score
[7]
  binding signal: 0.402 E-score

## ACGGTCAG
[7]
  binding signal: 0.0654 E-score
[4]
  binding signal: 0.432 E-score

## GAGGGAAA
[8]
  binding signal: 0.11 E-score
[10]
  binding signal: 0.11 E-score
[5]
  binding signal: 0.154 E-score
[6]
  binding signal: 0.0766 E-score
[7]
  binding signal: 0.472 E-score

## AGGGTAAC
[8]
  binding signal: 0.059 E-score
[10]
  binding signal: 0.0788 E-score
[9]
  binding signal: 0.0751 E-score
[7]
  binding signal: 0.416 E-score

## CGGGGTCA
[7]
  binding signal: 0.107 E-score
[4]
  binding signal: 0.412 E-score

## GGAGGAAA
[8]
  binding signal: 0.124 E-score
[10]
  binding signal: 0.146 E-score
[7]
  binding signal: 0.459 E-score

## GTCGTTGA
[9]
  binding signal: 0.0529 E-score
[3]
  binding signal: 0.0569 E-score
[4]
  binding signal: 0.43 E-score

## CTGGGTCA
[9]
  binding signal: 0.0748 E-score
[4]
  binding signal: 0.439 E-score

## AGGGTCAA
[7]
  binding signal: 0.0535 E-score
[4]
  binding signal: 0.483 E-score

## CGGTCAAC
[6]
  binding signal: 0.118 E-score
[4]
  binding signal: 0.495 E-score

## CCTTTCCC
[8]
  binding signal: 0.088 E-score
[10]
  binding signal: 0.11 E-score
[5]
  binding signal: 0.0681 E-score
[7]
  binding signal: 0.421 E-score

## GTCGTCAA
[6]
  binding signal: 0.0529 E-score
[4]
  binding signal: 0.424 E-score
